# Test results as given in PubChem BioAssay AID1159580 (chemical genetic matrix, 2015).
# The whole screen tested about 5,500 compounds, of which about 2,000 (36%) were called active. Inconclusive results (about 18%) are left out. This is one part of the list. A number with no mark means an inactive call. Rule as the data show it: active = normalized growth mostly below about 0.91 (no sharp cut-off); inconclusive = no clear call, values can overlap the other calls; inactive = mostly above about 0.92.
# Assay: chemical genetic growth profiling, strain panel (AID 1159580);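 also: tested at 20 µM; growth read once vehicle control cultures reached saturation at 30 °C; 1 = growth at the plate median or of vehicle wells; lower values mean less growth of the strain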
# Conditions: growth OD
smiles,measurement,setting,value
O=C1C(c2ccc(Br)cc2)=C(O)c2ccccc21,normalized growth,"S. cerevisiae deletion strains, locus YAL013W, strain DEP1, active compounds read low",0.981
same,normalized growth,"S. cerevisiae deletion strains, locus YBR229C, strain ROT2, active compounds read low",0.912 (active)
same,normalized growth,"S. cerevisiae deletion strains, locus YDL101C, strain DUN1, active compounds read low",0.953
same,normalized growth,"S. cerevisiae deletion strains, locus YDR150W, strain NUM1, active compounds read low",0.958
same,normalized growth,"S. cerevisiae deletion strains, locus YEL061C, strain CIN8, active compounds read low",0.99
same,normalized growth,"S. cerevisiae deletion strains, locus YGR078C, strain PAC10, active compounds read low",0.915 (active)
same,normalized growth,"S. cerevisiae deletion strains, locus YGR229C, strain SMI1, active compounds read low",0.952
same,normalized growth,"S. cerevisiae deletion strains, locus YHR030C, strain SLT2, active compounds read low",0.849
same,normalized growth,"S. cerevisiae deletion strains, locus YHR087W, strain rtc3, active compounds read low",0.868 (active)
same,normalized growth,"S. cerevisiae deletion strains, locus YJL187C, strain SWE1, active compounds read low",0.913 (active)
same,normalized growth,"S. cerevisiae deletion strains, locus YJR043C, strain POL32, active compounds read low",0.978
same,normalized growth,"S. cerevisiae deletion strains, locus YJR075W, strain HOC1, active compounds read low",0.851 (active)
same,normalized growth,"S. cerevisiae deletion strains, locus YKL190W, strain CNB1, active compounds read low",0.983
same,normalized growth,"S. cerevisiae deletion strains, locus YLR039C, strain RIC1, active compounds read low",0.974
same,normalized growth,"S. cerevisiae deletion strains, locus YLR058C, strain SHM2 (second series), active compounds read low",0.893 (active)
same,normalized growth,"S. cerevisiae deletion strains, locus YLR085C, strain ARP6, active compounds read low",0.982
same,normalized growth,"S. cerevisiae deletion strains, locus YLR262C, strain YPT6, active compounds read low",0.957
same,normalized growth,"S. cerevisiae deletion strains, locus YML094W, strain GIM5, active compounds read low",0.983
same,normalized growth,"S. cerevisiae deletion strains, locus YMR219W, strain ESC1, active compounds read low",0.896 (active)
same,normalized growth,"S. cerevisiae deletion strains, locus YMR263W, strain SAP30, active compounds read low",1.02
same,normalized growth,"S. cerevisiae deletion strains, locus YNL153C, strain GIM3, active compounds read low",0.966
same,normalized growth,"S. cerevisiae deletion strains, locus YNL298W, strain CLA4 (second series), active compounds read low",0.994
same,normalized growth,"S. cerevisiae deletion strains, locus YNL322C, strain KRE1, active compounds read low",0.938 (active)
same,normalized growth,"S. cerevisiae deletion strains, locus YNR030W, strain Alg12, active compounds read low",0.989
same,normalized growth,"S. cerevisiae deletion strains, locus YOL006C, strain TOP1, active compounds read low",1.01
same,normalized growth,"S. cerevisiae deletion strains, locus YPL055C, strain LGE1, active compounds read low",0.928
same,normalized growth,"S. cerevisiae deletion strains, locus YPL241C, strain CIN2, active compounds read low",1.03
same,normalized growth,"S. cerevisiae deletion strains, locus YPR135W, strain CTF4, active compounds read low",0.942
same,normalized growth,"S. cerevisiae strains, strain wild type, active compounds read low",0.979
